Compounds without any hit were thinned out: in the full panel of roughly 79,000, 15% have a hit. Unmarked numbers belong to inactive results. The source made the active and inactive calls. No stated cut-off is given here; in the data, active means growth inhibition above about 70%; inactive means the rest.
How the values were obtained:
[1] = NCI Yeast Anticancer Drug Screen. Data for the rad50 strain (AID 155);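 further: 0% = growth of vehicle-only cultures of the same strain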; conditions: S. cerevisiae rad50 strain growth inhibition, stronger effect = higher value
Outline: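 Yeast carrying a defined DNA repair defect were exposed to test compounds, and growth was compared with vehicle-treated controls to give percent inhibition.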

[2] = NCI Yeast Anticancer Drug Screen. Data for the mec2-1 strain (AID 157); conditions: S. cerevisiae mec2-1 strain, stronger effect = higher value
Outline: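 Each compound was tested on mec2-1 yeast, a strain altered in DNA damage repair or cell cycle control. Growth inhibition is reported relative to vehicle.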

[3] = NCI Yeast Anticancer Drug Screen. Data for the sgs1 mgt1 strain (AID 161);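 further: 0% = growth of cultures given vehicle only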; conditions: S. cerevisiae sgs1 mgt1 strain, stronger effect = higher value
Outline: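 Mutant yeast exposed to compound; growth scored against vehicle-only wells.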

[4] = NCI Yeast Anticancer Drug Screen. Data for the cln2 rad14 strain (AID 165);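 further: 0% = growth equal to vehicle treated cultures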; conditions: S. cerevisiae cln2 rad14 strain, stronger effect = higher value
Outline: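 Test compounds were added to cln2 rad14 yeast cultures; inhibition of growth was then determined by comparison with vehicle treatment.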

[5] = NCI Yeast Anticancer Drug Screen. Data for the bub3 strain (AID 167); conditions: S. cerevisiae bub3 mutant strain, stronger effect = higher value
Outline: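 Compounds were applied to a genetically altered yeast strain carrying a cell-cycle control defect. Growth inhibition was scored against vehicle-treated controls.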

[6] = NCI Yeast Anticancer Drug Screen. Data for the mlh1 rad18 strain (AID 175); conditions: S. cerevisiae mlh1 rad18 strain growth inhibition, stronger effect = higher value
Outline: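 Inhibition values reflect reduced growth of mutant yeast versus vehicle-treated controls following compound exposure; the mutations affect DNA damage repair.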

[7] = at 5.0 µM (retest, dose inferred, filed as 0.5)
[8] = at 50.0 µM (retest, dose inferred, filed as 5.0)

SMILES	growth inhibition [1, 7]	growth inhibition [1, 8]	growth inhibition ([1]; at 50.0 µM)	growth inhibition [2, 7]	growth inhibition [2, 8]	growth inhibition ([2]; at 50.0 µM)	growth inhibition [3, 7]	growth inhibition [3, 8]	growth inhibition ([3]; at 50.0 µM)	growth inhibition [4, 7]	growth inhibition [4, 8]	growth inhibition ([4]; at 50.0 µM)	growth inhibition [5, 7]	growth inhibition [5, 8]	growth inhibition ([5]; at 50.0 µM)	growth inhibition [6, 7]	growth inhibition [6, 8]	growth inhibition ([6]; at 50.0 µM)
Clc1ccc(C2=CCCc3ccccc32)cc1	-3%	1%	91.1% (active)	6%	-4%	96.2% (active)	-14%	7%	95.8% (active)	5%	-19%	95.7% (active)	6%	-2%	88.5% (active)	-2%	3%	96.5% (active)
CC(C)SC(=S)S(=O)(=O)c1ccc(Cl)cc1	5%	69%	99.4% (active)	0%	64%	99.8% (active)	18%	74% (active)	99.7% (active)	-6%	63%	78.2% (active)	11%	83% (active)	99.7% (active)	8%	76% (active)	99.7% (active)
CC(C)NCC=C=Nc1ccccc1	-11%	-32%	45.8%	-30%	-25%	9.45%	-8%	-21%	43.4%	-2%	-28%	40.5%	-26%	-82%	-5.5%	-9%	-29%	24.2%
CCCCCCCCCCCCCCCC[N+](C)(C)CCl	99% (active)	100% (active)	85.6% (active)	99% (active)	100% (active)	89.7% (active)	99% (active)	100% (active)	82.2% (active)	99% (active)	99% (active)	89% (active)	99% (active)	100% (active)	87.3% (active)	99% (active)	100% (active)	80.1% (active)
CCCCCCNC(=S)N/N=C(\C)c1ccccn1	72% (active)	99% (active)	76.3% (active)	86% (active)	99% (active)	85.7% (active)	63%	99% (active)	90% (active)	90% (active)	95% (active)	90.3% (active)	98% (active)	99% (active)	90.5% (active)	97% (active)	93% (active)	91.2% (active)
C(=P(c1ccccc1)(c1ccccc1)c1ccccc1)[P+](c1ccccc1)(c1ccccc1)c1ccccc1.[Br][Cu][Br]	98% (active)	99% (active)	99.2% (active)	99% (active)	99% (active)	99.5% (active)	99% (active)	99% (active)	99.2% (active)	98% (active)	99% (active)	98% (active)	98% (active)	99% (active)	99% (active)	99% (active)	99% (active)	99.3% (active)
CCCCCCCCCCCc1ccn[nH]1	-7%	98% (active)	98.4% (active)	3%	99% (active)	99.3% (active)	9%	99% (active)	99.3% (active)	-18%	99% (active)	98.3% (active)	14%	98% (active)	99% (active)	-3%	98% (active)	98.9% (active)
O=C(c1ccccc1)C1Cc2ccccc2C1=O (configuration not stated)	2%	39%	78.5% (active)	-16%	2%	50.1%	0%	5%	86.5% (active)	3%	1%	19.8%	35%	13%	4.4%	2%	11%	84.2% (active)
C/C(=N\OS(=O)(=O)O)SC1OC(CO)C(O)C(O)C1O (configuration not stated)	3%	-17%	3.1%	-2%	-13%	-4.8%	-1%	11%	-7.4%	-16%	18%	-0.95%	-2%	-3%	-8.15%	6%	-3%	-11%

Source: PubChem BioAssay (NCI)
